Source: PubChem
Only some compounds are listed: those with a hit (about 5.7% of all), similar ones and a draw of the others.
Nrf2 block = inhibitors of Nrf2 signaling | 360,000 compounds, 2.1% hits | AID 504444 | Potency, µM (titrated, usually from 46 µM), without a hit: at the top dose activity change, negative = inhibition, usual class: inhibitors | A549 ARE-Fluc reporter, luciferase luminescence, 18-24 h; also: potency is read from the fitted curve at half-maximal effect; nearly all actives have a fitted effect of over 60% in size
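Nrf2 function is reported as luminescence of an ARE-controlled luciferase in A549 cells. Compounds were tested at several concentrations, and a CellTiter-Fluor read on the same wells flagged cytotoxicity.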
A549 viability = A549 cytotoxicity, counter-screen for Nrf2 inhibitors; A549 ARE-Fluc cells, CellTiter-Fluor viability, 18-24 h; Potency, µM (doses to about 46 µM), for the others: top-dose activity change, negative = cytotoxicity, usual class: inhibitors; 390,000 compounds, 0.16% hits; AID 504648; also: potency is read from the fitted curve at half-maximal effect
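Cytotoxicity counterscreen: CellTiter-Fluor fluorescence was measured in A549 ARE_Fluc cells after 18-24 h of compound exposure in a concentration series. The subsequent BugLite luminescent read reports ARE-luciferase activity.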
Giardia killer = kills Giardia lamblia. 340,000 compounds, 0.15% hits. AID 540267. activity change, % at 7.66 µM, hits read low. Giardia lamblia trophozoite viability; in the data active = activity change below about -80%; inconclusive = between about -30% and that limit;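 also: parasites exposed to compound for two days anaerobically before the ATP read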
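Luminescence from cellular ATP indicates surviving trophozoites (100 cells/well) following 48 hrs anaerobic compound treatment at 37 deg C; signal develops 15-30 min at room temperature.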
KB-3-1 cytotox = kills parental KB-3-1 adenocarcinoma cells; KB-3-1 viability, CellTiter-Glo ATP luminescence, 72 h; Potency, µM (series often up to 46.1 µM), actives largely listed as cytotoxic; 400,000 compounds, 1.4% hits; also: potency is read from the fitted curve at half-maximal effect; nearly all actives have a fitted effect of over 60% in size
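Cells are dispensed, compounds pinned in, plates held at 37 °C for 72 h, then CellTiter-Glo is added and luminescence read after 10 minutes. Cell line: parental KB-3-1 in phenol-red-free DMEM, 10% FBS.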
PI4K2A block = inhibitors of human PI4K2A; activity change, negative = inhibition, % at 76.9 µM; 420,000 compounds, 0.13% hits; AID 1346378; purified PI4K2A, ADP-Glo luminescence, 1 h; stronger effect = lower value; in the data active = activity change below about -50%; inconclusive = mostly about -30% to -49%;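 also: -100% = wells without enzyme as full effect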
Target sequence (Q9BTU6 whole entry, looked up): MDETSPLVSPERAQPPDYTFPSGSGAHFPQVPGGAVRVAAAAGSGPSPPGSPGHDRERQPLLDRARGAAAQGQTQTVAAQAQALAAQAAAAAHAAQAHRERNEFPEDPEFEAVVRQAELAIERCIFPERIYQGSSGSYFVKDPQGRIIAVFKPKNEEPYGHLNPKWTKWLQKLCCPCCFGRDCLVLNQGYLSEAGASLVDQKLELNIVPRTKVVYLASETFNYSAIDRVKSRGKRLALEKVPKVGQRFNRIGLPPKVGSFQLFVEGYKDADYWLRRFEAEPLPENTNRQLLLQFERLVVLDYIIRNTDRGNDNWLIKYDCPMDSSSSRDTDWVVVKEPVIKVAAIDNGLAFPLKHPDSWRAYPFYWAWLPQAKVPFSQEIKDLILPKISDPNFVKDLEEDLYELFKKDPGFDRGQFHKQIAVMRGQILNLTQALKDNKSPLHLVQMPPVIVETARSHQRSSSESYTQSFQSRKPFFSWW
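PI4K2A activity was measured by ADP-Glo luminescence: enzyme (4 ug/mL stock) and phosphatidylinositol (1.2 mM stock) in Tris pH 7.5/MgCl2/EGTA/Triton X-100 buffer were reacted with ATP (300 microM stock) for one hour at ambient temperature.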
KB-V1 MDR tox = kills drug-selected multidrug resistant KB-V1 cells | AID 1347076 | 400,000 compounds, 3.4% hits | KB-V1 MDR cells viability, CellTiter-Glo, 72 h | Potency, µM (highest dose often 46.1 µM), usual class: cytotoxic; also: potency is read from the fitted curve at half-maximal effect; nearly all actives have a fitted effect of over 60% in size
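Following 72 h at 37 degrees C with compound, KB-V1 cell viability was read by CellTiter-Glo luminescence, medium being phenol-red-free DMEM plus 10% FBS; concentration-response parameters came from normalized, curve-fitted qHTS data.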
* hit, by the source's call; i = inactive; ? = inconclusive; nt = not tested or not shown. Unless noted, calls follow the shape of the dose curve; as a rule, active = well fitted curve in the direction sought with a large enough effect; inconclusive = small, poorly fitted or top-dose-only effect, or another doubt; inactive = no such curve, though single readings can be large; an effect the other way counts as inactive or inconclusive. Unless noted, % is scaled to controls: 0 for no effect and ±100 for the full control effect.

SMILES	Nrf2 block	A549 viability	Giardia killer	KB-3-1 cytotox	PI4K2A block	KB-V1 MDR tox
O=C(/C=C/c1ccc(F)cc1)NC(=S)NC1CCCCC1	12µM*	-1%	-2	?	3	i
O=C(CCN1C(=O)/C(=C\c2ccccc2F)SC1=S)N1CCCCC1	8%	-5%	-5	10µM*	0	?
CN1C(=O)/C(=C2/C=Cc3ccccc3N2CCCS(=O)(=O)O)SC1=S	-8%	21µM*	-2	i	-24	i
O=C1NC2(CCCCC2)C(=O)N1CC(=O)N1CCc2ccccc21	0%	7%	-1	i	-3	i
N#Cc1cccc(Cn2ccc3ccc(-c4ccc5ccn(Cc6ccccc6)c5c4)cc32)c1	nt	nt	nt	nt	-13	nt
CCc1nc(N2CCN(C(C)=O)CC2)c2c3c(sc2n1)CC(C(C)(C)C)CC3 (centres undefined)	18µM*	-6%	4	i	-1	i
O=C(Cc1ccccc1)N1CCN(c2ccc([N+](=O)[O-])cc2)CC1	26µM*	-21%	-14	i	-1	i
COCCCN1C(=O)[C@H](CC(=O)N2CCCCC2)[C@]2(C(=O)OC)CCCCC=C12	nt	nt	nt	nt	7	nt
CC(C)Sc1nc2ccccc2n1CC(=O)NCc1ccc2c(c1)OCO2	-24%	1%	-3	i	9	15µM*
CC(C(=O)NCCS(=O)(=O)c1ccc(Cl)cc1)S(=O)(=O)c1ccc(Cl)cc1 (centres undefined)	9.2µM*	-1%	13	i	-5	?
CCOc1ccc(-n2c(SCC(=O)Nc3ccc(OCc4ccccc4)cc3)nnc2-c2ccc(Cl)cc2)cc1	nt	nt	nt	nt	-1	nt
CCCCCNc1nc(NCCCO)c(C#N)c2c1CN(C)CC2	nt	14%	9	i	-5	?
Clc1cccc(-c2nnc(SCc3nc4ccccc4[nH]3)n2Cc2ccco2)c1	-20%	-17%	-11	i	2	?
CCN1CCCCC(NC(=O)COCc2ccccc2)C1=O (centres undefined)	nt	nt	nt	nt	4	nt
CN(Cc1ccccc1)Cc1nc2c(c(=O)n(C)c(=O)n2C)n1Cc1ccc(Cl)cc1	15µM*	nt	-1	i	6	?
CCc1ccc(-c2cc(C)no2)cc1S(=O)(=O)N1CCN(c2ccc(C(C)=O)cc2)CC1	?	0%	-13	?	-1	?
c1nc(NCc2ccoc2)c2cc(-c3ccc4c(c3)OCO4)ccc2n1	14%	-3%	nt	nt	nt	nt
COc1ccc(C(=O)Nc2ccc(C)c(S(=O)(=O)N3CCCCCC3)c2)cc1	21µM*	-19%	-1	?	-1	?
CC(=O)c1cc2c(=O)c3ccccc3oc2nc1C	?	-5%	-14	i	-4	i
CCCC1CCC2(CC1)CCC2OC(=S)NCc1ccc(Cl)cc1 (centres undefined)	nt	nt	nt	nt	0	nt
Cc1nc2cc(-c3ccc(Cl)cc3)nn2c(C)c1CCC(=O)NC(C)c1ccc2c(c1)OCCO2 (centres undefined)	13µM*	-4%	-11	i	-5	i
O=C(Nc1ccccc1Cl)O[C@@H]1CC[C@@]23CCCN2C(=O)CCC[C@H]3C1	nt	nt	nt	nt	6	nt
N#Cc1nc(-c2ccco2)oc1N1CCc2ccccc2C1	?	-12%	-18	i	2	8.2µM*
O=S(=O)(c1ccc(Cl)c(NC(=S)N/N=C/c2c(F)cccc2F)c1)N1CCOCC1	-17%	-18%	1	i	0	i
O=C(Cc1ccccc1Cl)NCCN1C(=O)C2C3C=CC(C3)C2C1=O (centres undefined)	nt	nt	nt	nt	-1	nt
SMILES	Nrf2 block	A549 viability	Giardia killer	KB-3-1 cytotox	PI4K2A block	KB-V1 MDR tox
O=C(C[n+]1cccc(Br)c1)c1ccc(F)cc1	nt	nt	nt	i	nt	i
Cc1cnc(C)c(Nc2nc(C(N)Cc3ccc(F)cc3)cs2)n1 (centres undefined)	nt	nt	nt	i	1	i
O=C(Nc1cccc2c1CCCC2)c1cc([N+](=O)[O-])ccc1Cl	?	-12%	-7	23µM*	-7	?
FC(F)(F)c1nnc2c(Sc3ccc(Cl)cc3)nc3ccccc3n12	?	-21%	-6	3.7µM*	-2	?
COc1cccc(C(=O)Nc2c(C(=O)Nc3ccc(F)cc3)oc3ccccc23)c1OC	3%	-4%	nt	i	-8	i
COC(=O)c1ccccc1NC(=O)Cn1nnc(-c2ccc3c(c2)OCO3)n1	7%	-3%	-11	?	2	i
CCOC(=O)CC1(CCc2ccccc2)Oc2ccccc2N1S(=O)(=O)c1ccc(C)cc1 (centres undefined)	nt	nt	nt	18µM*	-20	?
CCNC(=O)Nc1ccc2c(c1)C(=O)N(C)[C@H]1CC[C@H](CC(=O)N[C@H](C)c3ccccc3)O[C@@H]1CO2	nt	nt	nt	nt	-3	nt
Clc1ncc(C#Cc2ccccc2)c2ncncc12	20%	-1%	13	nt	nt	nt
O=C(CN1C(=O)COc2ccc(S(=O)(=O)Nc3ccccc3)cc21)Nc1cccc(Cl)c1	-14%	-6%	nt	i	1	i
COc1cc(OC)cc(C(=O)N/N=C/c2ccc(OC)c(COc3ccc(F)cc3)c2)c1	-12%	?	-1	?	0	10µM*
O=C1c2[nH]nc(-c3ccccc3)c2C(c2ccccc2)N1c1cccc(C(F)(F)F)c1 (centres undefined)	?	-23%	nt	?	-1	16µM*
Cc1c(C(=O)N2CCC(C)CC2)oc2ccc(S(=O)(=O)N3CCC4(CC3)OCCO4)cc12	21µM*	18%	-3	i	0	?
Cc1ccnn1CC(=O)N/N=C/c1ccc([N+](=O)[O-])s1	26µM*	-22%	-96*	?	1	i
O=C1C(C2=NC(c3ccccn3)C3C(=O)N(c4ccc(OC(F)(F)F)cc4)C(=O)C23)=C(O)c2ccccc21 (centres undefined)	6%	0%	-13	4.6µM*	0	i
COc1cc(-c2cc(=O)c3c(C)cc(O)cc3o2)cc(OC)c1OC	6%	-4%	5	?	2	2.6µM*
Cc1ccc(OCC(=O)NCC(=O)OCc2cc(=O)n3nc(CC(C)C)sc3n2)cc1	?	-2%	nt	i	-2	i
COc1ccc(CNC(=O)c2ccc(SC)cc2OC)cc1	-11%	-6%	9	i	5	?
Cc1ccc2nc(-c3ccccn3)[nH]c2c1	?	-6%	-25	?	?	18µM*
O=C1CCC2(CCC(c3ccccc3)CC2)N1CC[C@@H](O)c1ccccc1 (some centres undefined)	nt	nt	nt	nt	1	nt
CCc1ccc2occ(CC(=O)Nc3ccc(OC)c(Cl)c3)c2c1	-30%	1%	-4	nt	-2	nt
CCN(C[C@H]1[C@@H](c2ccc(C3=CCCC3)cc2)[C@H](CO)N1c1nc(C)c(C)s1)S(=O)(=O)c1ccccc1[N+](=O)[O-]	nt	nt	nt	nt	-1	nt
O=C(CSc1nnc(-c2ccccc2)n1-c1ccc(Cl)cc1)N/N=C/c1ccco1	0%	2%	1	i	-2	16µM*
